Source: PubChem
Only some compounds are listed: those with a hit (about 7.2% of all), similar ones and a draw of the others.
RE007 growth inh = less growth of the S. pombe RE007 Vpr strain | S. pombe RE007 Vpr strain, BacTiter-Glo ATP luminescence, 24 h | Potency, µM (top dose mostly 92.2 µM), hits mostly inhibitors | hit rate 0.21% among 360,000 | AID 651644; active = well fitted falling curve with a large enough effect; inconclusive = small, poorly fitted or top-dose-only effect; inactive = no such curve, though single readings can be large or run the other way; also: nearly all actives have a fitted effect of over 50% in size
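Fission yeast RE007 carrying one integrated HIV-1 vpr copy, seeded at OD 0.01 in PMG+AL medium with 23 nL pinned compound. Grown 24 h at 30 degrees; viability read by BacTiter-Glo luminescence after 5 min.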
FMDV inh = antivirals against foot and mouth disease virus. FMDV antiviral cell-based qHTS. Potency, µM (doses to about 57.9 µM), actives largely listed as inhibitors. hit rate 1.2% among 410,000. AID 1159524; calls by dose curve; tested in HEK293T cells; also: read-out not given here; nearly all actives have a fitted effect of over 45% in size
Sm TGR inh = inhibitors of Schistosoma mansoni thioredoxin glutathione reductase; Q962Y6; purified TGR, DTNB reduction, TNB absorbance 405 nm; Potency, µM (doses to about 114 µM), hits mostly inhibitors; hit rate 3% among 360,000; AID 485364; also: nearly all actives have a fitted effect of over 60% in size
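TGR 20 nM + NADPH 100 uM (dispensed conc.), cpd preinc 15 min RT; start with NADPH (500 uM addition) then DTNB (15 mM addition). Kinetic TNB absorbance, 405 nm filter. Four-parameter Hill fit across titration.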
Lassa entry inh = Lassa virus entry inhibition; Lassa virus pseudotype entry inhibition, cell reporter; Potency, µM (titrated, usually from 37.9 µM), actives largely listed as inhibitors; hit rate 1.2% among 300,000; AID 540256; calls by dose curve; tested in HEK293 cells; also: nearly all actives have a fitted effect of over 50% in size
HCV inhibitor = inhibitors of hepatitis C virus infection; Huh7.5.1 HCVcc-Cre infection, luciferase reporter, 44 h; Potency, µM (highest dose often 41.8 µM), usual class: inhibitors; hit rate 3.4% among 340,000; AID 651820
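A cell-based infection assay in which seeded cells (1,000 per well) receive test compound after 4 h, are inoculated with HCVcc-Cre at approximately 0.5 moi, and are incubated 44 h before luminescence detection.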
Marburg entry inh = Marburg virus entry inhibition; Marburg virus pseudotyped entry inhibition, cell reporter; Potency, µM (series often up to 37.8 µM), actives largely listed as inhibitors; hit rate 1.8% among 300,000; AID 540276; calls by dose curve; tested in HEK293 cells
Each line names hits and unclear results; the compound was inactive in the other large screens. Unless noted, calls follow the shape of the dose curve; as a rule, active = well fitted curve in the direction sought with a large enough effect; inconclusive = small, poorly fitted or top-dose-only effect, or another doubt; inactive = no such curve, though single readings can be large; an effect the other way counts as inactive or inconclusive.

CCc1nc2ccc(C(=O)NCCc3ccccn3)cn2c1N(C)Cc1cccs1	FMDV inh inconclusive (no result: Sm TGR inh, Lassa entry inh, HCV inhibitor, Marburg entry inh)
COc1ccc(COC(=O)c2cc([N+](=O)[O-])ccc2N2CCOCC2)cc1F	FMDV inh inconclusive, Lassa entry inh inconclusive, HCV inhibitor 32µM, Marburg entry inh inconclusive
COc1cc(CNCCN2CCOCC2)ccc1OCc1ccc(Cl)cc1	HCV inhibitor 7.1µM, Marburg entry inh inconclusive
Fc1cc(Br)ccc1NC(=S)Nc1ccccc1	Sm TGR inh 28µM, Marburg entry inh inconclusive (no result: RE007 growth inh)
Cc1ccc(S(=O)(=O)N2CCCCC2)cc1C(=O)OCC(=O)N1c2ccccc2NC(=O)C1(C)C	HCV inhibitor 11µM, Marburg entry inh inconclusive (no result: Sm TGR inh)
CCOc1ccc(CCNC(=O)c2c(C)oc3ncn(CC(C)C)c(=O)c23)cc1OCC	none (no result: RE007 growth inh, HCV inhibitor, Marburg entry inh)
COc1cc(NS(=O)(=O)c2ccc(NC(=S)NC(=O)c3ccc(F)c(F)c3)cc2)nc(OC)n1	Sm TGR inh 22µM (no result: Lassa entry inh, Marburg entry inh)
COc1cccc(/C=N/NC(=O)c2[nH]c(C)c(C(=O)N/N=C/c3cccc(OC)c3)c2C)c1	FMDV inh inconclusive, HCV inhibitor 10µM, Marburg entry inh inconclusive
Cc1ccccc1CN1C(=O)c2ccccc2Sc2ccc(C(=O)NC(C)c3ccccc3)cc21 (configuration not stated)	none (no result: RE007 growth inh, HCV inhibitor, Marburg entry inh)
COc1cc(CNCCCN2CCOCC2)cc(Br)c1OCc1ccc(Cl)cc1	FMDV inh 40µM, HCV inhibitor 1.8µM (no result: Lassa entry inh, Marburg entry inh)
Cc1c(Cl)cnc(NC(=O)COC(=O)c2cccc(S(=O)(=O)N3CCOCC3)c2)c1Cl	none (no result: Sm TGR inh, Lassa entry inh, HCV inhibitor, Marburg entry inh)
COc1ccc(-n2nc3c(c2NC(=O)CBr)CSC3)cc1	Sm TGR inh 40µM
CC(C)C(C)(C#N)NC(=O)CSc1ncnc2sc(-c3ccccc3)cc12 (configuration not stated)	HCV inhibitor 12.6µM (no result: FMDV inh)
CCOC(=O)Cc1nnc(NC(=O)c2cccc(OCC)c2)s1	HCV inhibitor inconclusive
COc1ccc(C(=O)N2CCC(c3c[nH]c4ccccc34)(c3c[nH]c4ccccc34)CC2)cc1	Lassa entry inh inconclusive, Marburg entry inh inconclusive (no result: RE007 growth inh, HCV inhibitor)
Cc1sc2ncnc(N3CCC(C(=O)Nc4cc(S(C)(=O)=O)ccc4Cl)CC3)c2c1C	FMDV inh inconclusive, HCV inhibitor inconclusive, Marburg entry inh inconclusive
COc1cc(NC(=O)CSc2ncc3c(n2)-c2ccc(Cl)cc2N(Cc2ccccc2)S3(=O)=O)cc(OC)c1	none (no result: RE007 growth inh, HCV inhibitor, Marburg entry inh)
O=C(C1CCCCC1)N1CCc2[nH]c3ccc(F)cc3c2C1	none (no result: Lassa entry inh, Marburg entry inh)
C[C@H]1CCC/C=C/[C@@H]2C[C@H](O)C[C@H]2[C@H](O)[C@H](S(=O)c2ccc(O)cc2)CC(=O)O1 (some centres not stated)	Lassa entry inh 1.3µM, HCV inhibitor 0.56µM, Marburg entry inh inconclusive (no result: Sm TGR inh)
COCCNC(=S)Nc1ccc2nc(N3CCCC3)cc(C)c2c1	Sm TGR inh 45µM, HCV inhibitor inconclusive, Marburg entry inh inconclusive
COc1ccc(-c2sc3cc4c(cc3c2C#CC2(O)CCCCC2)OCO4)cc1	HCV inhibitor 1.6µM (no result: Lassa entry inh, Marburg entry inh)
Cc1ccc(-c2nnc(-c3ccccc3)o2)cc1	RE007 growth inh inconclusive, Lassa entry inh 10µM, Marburg entry inh 15.8µM
Cc1ccc(-n2ncc3c(Nc4ccccc4C)ncnc32)cc1	none (no result: RE007 growth inh, HCV inhibitor, Marburg entry inh)
COc1cc2c(-c3ccccc3C)nc3c(c(C)nn3-c3ccccc3)c2cc1OC	Sm TGR inh inconclusive (no result: RE007 growth inh, HCV inhibitor, Marburg entry inh)
CCOc1cccc(C(=O)Nc2nnc(-c3ccco3)s2)c1	Sm TGR inh inconclusive, Lassa entry inh inconclusive, Marburg entry inh 4µM
CC(C)NC(C)Cc1ccc(I)cc1 (configuration not stated)	HCV inhibitor inconclusive, Marburg entry inh 16µM
N#CC(C#N)=Cc1cc2ccccc2nc1N1CCCCC1	Sm TGR inh 5µM, Lassa entry inh inconclusive, HCV inhibitor inconclusive, Marburg entry inh inconclusive
CC1(C(=O)Nc2ccc3c(c2)OCCO3)CN(S(C)(=O)=O)CC(=O)N1CCc1ccccc1 (configuration not stated)	none (no result: Sm TGR inh, Lassa entry inh, HCV inhibitor, Marburg entry inh)
COc1ccc(S(=O)(=O)c2c(C)c(NS(=O)(=O)c3ccccc3)cc(C)c2O)cc1	none
O=C(NCc1ccccc1Cl)c1cnc(N2CCCCC2)c2ccccc12	none (no result: RE007 growth inh, HCV inhibitor, Marburg entry inh)
